Bioassay records (PubChem)
SMN2 splice enh – qHTS Assay for Enhancers of SMN2 Splice Variant Expression | HEK293 SMN2-luciferase splicing reporter, luminescence, 30-36 h | Potency, µM (highest dose often 46.1 µM), inactives show at the highest dose activity change, positive = activation, usual class: activators | actives 2.8% (n = 210,000) | AID 1458, 2008; also: % of control where 0% means no effect; nearly all actives have a fitted effect of over 55% in size
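qHTS luciferase splicing reporter: luminescence rises when SMN2 exon 7 is included in transfected HEK293 cells. Compound exposure lasted 30-36 h at 37C, with 4.5 mM final sodium butyrate as control, followed by a ONE-Glo read.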
NPC1 prom act – qHTS Assay for NPC1 Promoter Activators | Huh7 NPC1 promoter luciferase reporter, 24 h | Potency, µM (top dose mostly 9.22 µM), for the others: at the highest dose activation, hits mostly activators | actives 2.4% (n = 320,000) | AID 485313, 2010; also: % of control where 0% means no effect; nearly all actives have a fitted effect of over 60% in size
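Stable NPC1-promoter luciferase Huh7 line; cpd (DMSO) 24 h, 37 °C, 5% CO2; Amplite luciferase reagent 10 min RT; luminescence readout. qHTS format.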
ELG1 repair inh – qHTS screen for small molecules that inhibit ELG1-dependent DNA repair in human embryonic kidney (HEK293T) cells expressing luciferase-tagged ELG1; actives 2.3% (n = 330,000); HEK293T ELG1-luciferase reporter, luminescence, 16 h; DNA damage induced by 5-fluorouridine; Potency, µM (doses to about 46.1 µM), without a hit: at the highest dose activity change, negative = inhibition, actives largely listed as inhibitors; also: % is scaled to controls: 0 for no effect and ±100 for the full control effect; nearly all actives have a fitted effect of over 55% in size
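In this reporter screen, reduction of luminescence relative to DMSO vehicle indicated activity. Compounds and 5-fluorouridine were added together to 2,000 cells per well, incubated for 16 hr at 37 °C, then developed with ONE-Glo.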
ELG1 genotox – qHTS screen for small molecules that induce genotoxicity in human embryonic kidney (HEK293T) cells expressing luciferase-tagged ELG1; AID 504466, 2011; HEK293T ELG1-luciferase reporter, luminescence, 16 h; Potency, µM (series often up to 46 µM), for the others: at the top dose activity change, positive = activation, usual class: activators; actives 1.3% (n = 330,000); also: % of control where 0% means no effect; nearly all actives have a fitted effect of over 60% in size
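Cells (2,000/well) expressing the ELG1-luciferase fusion are dosed by pin tool and kept 16 hr at 37 °C, 5% CO2. Signal comes from ONE-Glo luciferase reagent after 30 min at room temperature.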
FLuc modulator – qHTS profiling assay for firefly luciferase inhibitor/activator using purifed enzyme and Km concentrations of substrates (counterscreen for miR-21 project) | Luciferin 4-monooxygenase (Photinus pyralis), P08659 | purified FLuc, Km substrates, luminescence inhibition | Potency, µM (top dose mostly 57.5 µM), for inactives: at the highest dose activity change, negative = inhibition, hits mostly inhibitors | actives 6.9% (n = 360,000) | AID 588342, 2011;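 also: plate controls were vehicle for no effect and reference inhibitor for full effect; nearly all actives have a fitted effect of over 55% in size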
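Purified P. pyralis luciferase, 10 nM final, with Km-level 10 uM D-luciferin and 10 uM ATP in 50 mM Tris acetate pH 7.5, 10 mM Mg acetate, 0.01% Tween-20, 0.05% BSA; 6-point qHTS titration about 60 µM downward; luminescence read.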
Rab9 prom act – qHTS Assay for Rab9 Promoter Activators; Huh7 Rab9 promoter-luciferase reporter, luminescence, 24 h; Potency, µM (doses to about 9.22 µM), for the others: at the top dose activation, negative = inhibition, actives largely listed as activators; actives 2.8% (n = 320,000); AID 485297, 2010; also: % of control where 0% means no effect; nearly all actives have a fitted effect of over 60% in size
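Measured in stably transfected Huh7 cells bearing a Rab9 promoter–luciferase construct: 24 h compound treatment at 37 °C, followed by luminescence detection.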
ELG1 FLuc counter – qHTS screen for small molecules that inhibit ELG1-dependent DNA repair: Hit Confirmation in Cell-Based Luciferin Assay; shares compounds with ELG1 repair inh; cell-free firefly luciferase luminescence counter-screen, ViewLux; Potency, µM (series often up to 46.1 µM), without a hit: at the highest dose activity change, negative = inhibition, most hits filed as inhibitors; actives 3% (n = 350); AID 624247, 2012; also: % is scaled to controls: 0 for no effect and ±100 for the full control effect
ELG1 Luc conf – HTS assay for small molecules that inhibit ELG1-dependent DNA repair in human embryonic kidney (HEK293T) cells expressing luciferase-tagged ELG1: Hit Confirmation | shares compounds with ELG1 repair inh | HEK293T ELG1-luciferase levels, luminescence; cells co-treated with 5-fluorouridine | Potency, µM (titrated, usually from 46.1 µM), without a hit: at the highest dose activity change, negative = inhibition, actives largely listed as inhibitors | actives 68% (n = 670) | AID 624248, 2012; also: % is scaled to controls: 0 for no effect and ±100 for the full control effect; nearly all actives have a fitted effect of over 55% in size
ELG1 MMS Luc – inhibits ELG1-dependent repair under MMS stimulation in HEK293T cells. shares compounds with ELG1 repair inh. HEK293T luciferase-tagged ELG1 level, MMS stimulated. Potency, µM (doses to about 46.1 µM), for the others: top-dose activity change, negative = inhibition, usual class: inhibitors. actives 53% (n = 670). AID 624249; also: % is scaled to controls: 0 for no effect and ±100 for the full control effect; nearly all actives have a fitted effect of over 60% in size
ELG1 5FU viab – qHTS screen for small molecules that inhibit ELG1-dependent DNA repair: Hit Confirmation with 5FU Viability. shares compounds with ELG1 repair inh. cell viability with 5-FU, ELG1-dependent repair. Potency, µM (highest dose often 46.1 µM), inactives show at the highest dose activity change, negative = viability loss, most hits filed as cytotoxic. 670 tested, under 10 active;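 also: ELG1-luc HEK293T cells cotreated with 5-fluorouridine at 10 µM final; viability measured 16 h after compound addition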
ELG1 MMS cell – qHTS screen for small molecules that inhibit ELG1-dependent DNA repair: Hit Confirmation with MMS Viability; shares compounds with ELG1 repair inh; Cell viability with MMS, ELG1-dependent DNA repair; Potency, µM (highest dose often 46.1 µM), inactives show top-dose activity change, negative = viability loss, hits mostly cytotoxic; actives 33% (n = 670);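 also: ELG1-luc HEK293T cells co-treated with 10 µM MMS; viability read 16 h after compound addition; % is scaled to controls: 0 for no effect and ±100 for the full control effect; nearly all actives have a fitted effect of over 60% in size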
Cell viab unstim – qHTS screen for small molecules that inhibit ELG1-dependent DNA repair: Hit Confirmation with Unstimulated Viability Assay; AID 624252, 2012; shares compounds with ELG1 repair inh; actives 8% (n = 900); cell viability counter-screen, unstimulated, luminescence; Potency, µM (titrated, usually from 45.9 µM), without a hit: at the highest dose activity change, negative = loss of viability, most hits filed as cytotoxic;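 also: compound exposure lasted 16 hours before reading; % is scaled to controls: 0 for no effect and ±100 for the full control effect; nearly all actives have a fitted effect of over 55% in size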
FLuc biochem – qHTS screen for small molecules that inhibit ELG1-dependent DNA repair: Hit Confirmation in Biochemical Luciferin Assay. shares compounds with ELG1 repair inh. purified firefly luciferase, luminescence counter-screen. Potency, µM (top dose mostly 57.5 µM), inactives show at the highest dose activity, negative = inhibition, actives largely listed as inhibitors. actives 10% (n = 350). AID 624253, 2012; also: % is scaled to controls: 0 for no effect and ±100 for the full control effect
* hit, by the source's call. This is a sample that favours compounds with a hit; in the whole collection about 9.3% have one here. Calls follow the shape of the dose curve; as a rule, active = well fitted curve in the direction sought with a large enough effect; inconclusive = small, poorly fitted or top-dose-only effect, or another doubt; inactive = no such curve, though single readings can be large; an effect the other way counts as inactive or inconclusive. Potency is read from the fitted curve at half-maximal effect.

Results for Cc1ccc(S(=O)(=O)NCCc2nnc3ccc(SCC(=O)Nc4nc5ccccc5s4)nn23)cc1 ?
SMN2 splice enh: -19%; NPC1 prom act: -1%; ELG1 repair inh: -3%; ELG1 genotox: 2%; FLuc modulator: 4%; Rab9 prom act: -3%; ELG1 FLuc counter: inconclusive; ELG1 Luc conf: -2%; ELG1 MMS Luc: 4%; ELG1 5FU viab: 0%; ELG1 MMS cell: 2%; Cell viab unstim: 0%; FLuc biochem: -5%

Results for CSc1ncnc2c1ncn2C1OC(CO)C(O)C1O (stereo unspecified) ?
SMN2 splice enh: -53%; ELG1 FLuc counter: 4%; ELG1 Luc conf: 0.04µM*; ELG1 MMS Luc: 2µM*; ELG1 5FU viab: inconclusive; ELG1 MMS cell: inconclusive; Cell viab unstim: 0.56µM*; FLuc biochem: -1%

Results for COc1ccc(NC(=O)c2c(N)no[n+]2[O-])cc1 ?
SMN2 splice enh: -40%; NPC1 prom act: 14%; ELG1 repair inh: 4.6µM*; ELG1 genotox: 14%; FLuc modulator: -5%; Rab9 prom act: inconclusive; ELG1 Luc conf: 14%; ELG1 MMS Luc: 5%; ELG1 5FU viab: 0%; ELG1 MMS cell: -6%; Cell viab unstim: -4%

How did O=C1CC(c2cccnc2)c2cc3c(cc2N1)OCO3 (stereo unspecified) do in these assays?
SMN2 splice enh: inconclusive; NPC1 prom act: -7%; ELG1 repair inh: 0%; ELG1 genotox: 5%; FLuc modulator: -1%; Rab9 prom act: 1%

What do the screens show for `COc1ccc(Nc2cccc(Cl)c2)c(C(=O)O)c1`?
SMN2 splice enh: inconclusive; NPC1 prom act: -3%; ELG1 repair inh: 6%; ELG1 genotox: -1%; FLuc modulator: 7%; Rab9 prom act: -2%

Results for COCCn1c(C)cc(C(=O)COC(=O)c2cccnc2SC)c1C ?
ELG1 repair inh: inconclusive; ELG1 genotox: inconclusive; ELG1 FLuc counter: 118%; Cell viab unstim: inconclusive; FLuc biochem: 0.52µM*

Results for COc1ccc(C)cc1NC(=O)CN1CCCC1c1ccc2c(c1)OCCCO2 (stereo unspecified) ?
ELG1 repair inh: 4.1µM*; ELG1 genotox: -10%; ELG1 Luc conf: 3.1µM*; ELG1 MMS Luc: 18µM*; ELG1 5FU viab: inconclusive; ELG1 MMS cell: inconclusive; Cell viab unstim: -10%

Results for OCCN1CCN(c2ncnc3ccc(Br)cc23)CC1 ?
SMN2 splice enh: -9%; NPC1 prom act: 4%; ELG1 repair inh: 2.1µM*; ELG1 genotox: -15%; FLuc modulator: 0%; Rab9 prom act: -6%; ELG1 Luc conf: inconclusive; ELG1 MMS Luc: inconclusive; ELG1 5FU viab: -2%; ELG1 MMS cell: 5%; Cell viab unstim: 4%

How did COc1ccccc1NC(=O)C12CCC(C)(C(=O)C1)C2(C)C (stereo unspecified) do in these assays?
SMN2 splice enh: 0%; NPC1 prom act: -5%; ELG1 repair inh: 7%; ELG1 genotox: -1%; FLuc modulator: -1%; Rab9 prom act: -1%

How did CCOc1cccc(-c2nnc(SCC(=O)Nc3cc(C)ccc3OC)n2N)c1 do in these assays?
SMN2 splice enh: -6%; NPC1 prom act: 7%; ELG1 repair inh: 0.58µM*; ELG1 genotox: -8%; FLuc modulator: -9%; Rab9 prom act: 0%; ELG1 FLuc counter: 1%; ELG1 Luc conf: inconclusive; ELG1 MMS Luc: -18%; ELG1 5FU viab: 9%; ELG1 MMS cell: 0%; Cell viab unstim: -5%; FLuc biochem: -8%

Results for CCC(=O)Nc1ccc(NC(=O)Cc2ccccc2)cn1 ?
SMN2 splice enh: 4%; NPC1 prom act: -1%; ELG1 repair inh: 0%; ELG1 genotox: 2%; FLuc modulator: 3%; Rab9 prom act: 0%

Results for Cc1onc(-c2ccccc2)c1C(=O)N/N=C/c1ccco1 ?
NPC1 prom act: -2%; ELG1 repair inh: -8%; ELG1 genotox: 1%; FLuc modulator: -3%; Rab9 prom act: -2%
